Results reported in the supplement of paper PMC9117331.
Counter-ions that a name gives are not always drawn.

Assays:
Settings in all cases: 0.5 µM; time after treatment 48 h; PC9 signalome
PC9 [1] = test: AKT reporter activity score (signed KS statistic vs DMSO) (signed KS statistic (-1 to 1)); higher = stronger activation of the pathway reporter relative to DMSO
PC9 [2] = test: RAR reporter activity score (signed KS statistic vs DMSO) (signed KS statistic (-1 to 1)); higher = stronger activation of the pathway reporter relative to DMSO
PC9 [3] = test: PKC reporter activity score (signed KS statistic vs DMSO) (signed KS statistic (-1 to 1)); higher = stronger activation of the pathway reporter relative to DMSO
PC9 [4] = test: PKA reporter activity score (signed KS statistic vs DMSO) (signed KS statistic (-1 to 1)); higher = stronger activation of the pathway reporter relative to DMSO
PC9 [5] = test: p38 reporter activity score (signed KS statistic vs DMSO) (signed KS statistic (-1 to 1)); higher = stronger activation of the pathway reporter relative to DMSO
PC9 [6] = test: HIF reporter activity score (signed KS statistic vs DMSO) (signed KS statistic (-1 to 1)); higher = stronger activation of the pathway reporter relative to DMSO
PC9 [7] = test: ERK reporter activity score (signed KS statistic vs DMSO) (signed KS statistic (-1 to 1)); higher = stronger activation of the pathway reporter relative to DMSO
PC9 [8] = test: JNK reporter activity score (signed KS statistic vs DMSO) (signed KS statistic (-1 to 1)); higher = stronger activation of the pathway reporter relative to DMSO
PC9 [9] = test: WNT reporter activity score (signed KS statistic vs DMSO) (signed KS statistic (-1 to 1)); higher = stronger activation of the pathway reporter relative to DMSO
PC9 [10] = test: NFkB reporter activity score (signed KS statistic vs DMSO) (signed KS statistic (-1 to 1)); higher = stronger activation of the pathway reporter relative to DMSO
PC9 [11] = test: YAP/TAZ reporter activity score (signed KS statistic vs DMSO) (signed KS statistic (-1 to 1)); higher = stronger activation of the pathway reporter relative to DMSO

SMILES	AKT reporter activity score (PC9 [1])	RAR reporter activity score (PC9 [2])	PKC reporter activity score (PC9 [3])	PKA reporter activity score (PC9 [4])	p38 reporter activity score (PC9 [5])	HIF reporter activity score (PC9 [6])	ERK reporter activity score (PC9 [7])	JNK reporter activity score (PC9 [8])	WNT reporter activity score (PC9 [9])	NFkB reporter activity score (PC9 [10])	YAP/TAZ reporter activity score (PC9 [11])
O=C(NCCCNc1nc(Nc2cccc(NC(=O)N3CCCC3)c2)ncc1I)c1cccs1	-0.261	-0.0747	0.054	-0.174	0.125	-0.0537	-0.0698	-0.102	-0.101	0.0689	-0.0931
COc1cc2ncnc(Nc3ccc(F)c(Cl)c3)c2cc1NC(=O)/C=C/CN1CCCCC1	-0.392	0.516	0.0863	-0.547	-0.404	0.138	-0.698	-0.159	0.343	0.23	0.338
COc1cccc2c1C(=O)c1c(O)c3c(c(O)c1C2=O)C[C@@](O)(C(C)=O)C[C@@H]3O[C@H]1C[C@H](N)[C@H](O)[C@H](C)O1 [Daunorubicin HCl (Daunomycin HCl)]					-0.245		-0.431	0.068	0.915	0.693	
O=C(Nc1cc(C(F)(F)F)cc(C(F)(F)F)c1)c1cc(Cl)ccc1O	-0.694	0.372	0.146	-0.27	0.0561	0.485	-0.0507	0.113	0.101	0.111	0.257
Nc1ncnc2c1c(-c1cnc3[nH]ccc3c1)nn2C1CCCC1	-0.463	0.646	0.116		-0.374	0.183	-0.379	-0.111	0.0862	0.128	0.258
C=CC(=O)Nc1ccc2ncnc(Nc3cccc(Br)c3)c2c1					-0.268	0.234	-0.724				0.467
Cn1c(=O)c(F)c(Nc2ccc(I)cc2F)c2c(=O)n(C[C@@H](O)CO)cnc21	0.104	0.28	0.0748	-0.176	0.193	0.0238	-0.525	0.245	-0.0866	0.274	0.513
COc1ccc(-c2ccc3c(N4CCOC[C@@H]4C)nc(N4CCOC[C@@H]4C)nc3n2)cc1CO	-0.0864	-0.11	0.0766		-0.297	-0.151	-0.211	-0.189	0.13	0.178	0.166
CN(C)C/C=C/C(=O)Nc1cc2c(Nc3ccc(F)c(Cl)c3)ncnc2cc1O[C@H]1CCOC1 [Afatinib (BIBW2992)]	-0.37		0.191		0.229	0.0949	-0.615	0.173	0.34	0.208	0.397
Cc1ccc(C(=O)N(CCCN)[C@@H](c2oc3cc(Cl)ccc3c(=O)c2Cc2ccccc2)C(C)C)cc1			0.176		-0.278	0.473	-0.378	-0.131		0.169	
O=C(/C=C/c1cccc(S(=O)(=O)Nc2ccccc2)c1)NO [Belinostat (PXD101)]	-0.067	0.675	0.12	-0.172	-0.223	0.488	-0.315	-0.122	0.155	0.0869	0.484
Cc1nc(NC(=O)N2CCC[C@H]2C(N)=O)sc1-c1ccnc(C(C)(C)C(F)(F)F)c1 [Alpelisib (BYL719)]	-0.308	0.0272	-0.0493	-0.0979	0.131	-0.123	0.0754	-0.0947	0.0988	0.0495	-0.125
COc1ccc(-c2cc3c(C)nc(N)nc3n([C@H]3CC[C@H](OCCO)CC3)c2=O)cn1	-0.424	0.107	-0.0883	-0.172	-0.364	-0.153	0.0981	-0.166	0.0844	-0.0647	0.155
C[C@H](NC(=O)Cc1cc(F)cc(F)c1)C(=O)N[C@@H]1C(=O)N(C)c2ccccc2-c2ccccc21	-0.303	0.0626	0.0325	-0.0914	0.0414	-0.0336	-0.123	-0.138	-0.0477	-0.12	-0.114
CC(C)CC(=O)Nc1n[nH]c2c1CN(C(=O)C1CCN(C)CC1)C2(C)C	-0.35	0.417		-0.15	-0.296	0.227	-0.107	-0.179	0.117	0.167	0.244
CCN1CCN(Cc2ccc(-c3cc4c(N[C@H](C)c5ccccc5)ncnc4[nH]3)cc2)CC1	-0.376	0.505		-0.379	-0.36	0.189	-0.726	0.193	0.184	0.161	0.381
C=CC(=O)Nc1cccc(Oc2nc(Nc3ccc(N4CCN(C)CC4)cc3)ncc2Cl)c1		0.418	0.125		-0.271	0.164	-0.662	0.152	0.124	0.166	0.333
CN1CC[C@H](c2c(O)cc(O)c3c(=O)cc(-c4ccccc4Cl)oc23)[C@H](O)C1 [Flavopiridol hydrochloride]				-0.608	-0.475	0.353	-0.633	-0.208	0.153	0.123	0.371
C[C@@H](Oc1cc(-n2cnc3ccc(CN4CCN(C)CC4)cc32)sc1C(N)=O)c1ccccc1C(F)(F)F	-0.183	0.399		0.141	0.183	0.347	-0.139	0.0494	0.141	0.0742	
C=CC(=O)N1CCC[C@@H](n2nc(-c3ccc(Oc4ccccc4)cc3)c3c(N)ncnc32)C1	-0.461	0.562			-0.409	0.169	-0.667	-0.17	0.283		0.322
CCN1CCN(Cc2ccc(Nc3ncc(F)c(-c4cc(F)c5nc(C)n(C(C)C)c5c4)n3)nc2)CC1	-0.454	0.2	0.128	-0.473	-0.118	0.484	0.0461	0.34	0.767	0.239	0.183
Cc1[nH]nc2ccc(-c3cncc(OC[C@@H](N)Cc4ccccc4)c3)cc12	-0.173	-0.385	-0.0808	-0.173	0.056	-0.128	-0.166	0.272	0.113		-0.247
